{"source": "ChEMBL document CHEMBL1157539", "about": "“Thousands of chemical starting points for antimalarial lead identification” (Nature, 2010)", "type_in_all_cases": "functional", "key": {"Plasmodium falciparum [1]": {"tested_on": "Plasmodium falciparum", "experiment": "GSK_TCMDC: Inhibition of Plasmodium falciparum 3D7 in whole red blood cells, using parasite LDH activity as an index of growth. Test compounds present at 2uM"}, "Plasmodium falciparum [2]": {"tested_on": "Plasmodium falciparum", "experiment": "GSK_TCMDC: Inhibition of Plasmodium falciparum Dd2 in whole red blood cells, using parasite LDH activity as an index of growth. Test compounds present at 2uM"}, "HepG2": {"tested_on": "HepG2", "experiment": "GSK_TCMDC: Percent inhibition of human HepG2 cell line. Test compounds present at 10uM."}}, "data": [{"smiles": "Cc1cc(O)nc(NC(=N)NOCCCc2ccccc2)n1", "values": [{"measurement": "Inhibition", "setting": "Plasmodium falciparum [1]", "result": 100, "unit": "%"}, {"measurement": "Inhibition", "setting": "Plasmodium falciparum [2]", "result": 4, "unit": "%"}, {"measurement": "Inhibition", "setting": "HepG2", "result": 0, "unit": "%"}]}, {"smiles": "CCOc1cc(CC)ccc1C1CCN(CCN2CCC(NC(=O)c3ccc(-c4ccc(C(C)=O)cc4)cc3)CC2)CC1", "values": [{"measurement": "Inhibition", "setting": "Plasmodium falciparum [1]", "result": 100, "unit": "%"}, {"measurement": "Inhibition", "setting": "Plasmodium falciparum [2]", "result": 8, "unit": "%"}, {"measurement": "Inhibition", "setting": "HepG2", "result": 25, "unit": "%"}]}, {"smiles": "CN(Cc1ccccc1)C(=O)CCNS(=O)(=O)c1cc(Br)cnc1N", "values": [{"measurement": "Inhibition", "setting": "Plasmodium falciparum [1]", "result": 91, "unit": "%"}, {"measurement": "Inhibition", "setting": "Plasmodium falciparum [2]", "result": 61, "unit": "%"}, {"measurement": "Inhibition", "setting": "HepG2", "result": 0, "unit": "%"}]}, {"smiles": "CS(=O)(=O)NCCCNCc1ccc(-c2ccc(-c3nc4cc(C(F)(F)F)ccc4[nH]3)cc2)cc1.O=C(O)C(F)(F)F", "values": [{"measurement": "Inhibition", "setting": "Plasmodium falciparum [1]", "result": 100, "unit": "%"}, {"measurement": "Inhibition", "setting": "Plasmodium falciparum [2]", "result": 83, "unit": "%"}, {"measurement": "Inhibition", "setting": "HepG2", "result": 25, "unit": "%"}]}, {"smiles": "FC(F)(F)c1ccc2[nH]ccc(=NN=Cc3ccccc3)c2c1", "values": [{"measurement": "Inhibition", "setting": "Plasmodium falciparum [1]", "result": 92, "unit": "%"}, {"measurement": "Inhibition", "setting": "Plasmodium falciparum [2]", "result": 2, "unit": "%"}, {"measurement": "Inhibition", "setting": "HepG2", "result": 7, "unit": "%"}]}, {"smiles": "CCCCc1ccc(C(=O)NC2CCN(C[C@H](O)c3ccnc4ccc(OC)cc34)CC2)cc1", "values": [{"measurement": "Inhibition", "setting": "Plasmodium falciparum [1]", "result": 91, "unit": "%"}, {"measurement": "Inhibition", "setting": "Plasmodium falciparum [2]", "result": 22, "unit": "%"}, {"measurement": "Inhibition", "setting": "HepG2", "result": 24, "unit": "%"}]}, {"smiles": "Cl.c1ccc(-c2ccc3c(Nc4ccc5[nH]ncc5c4)ccnc3c2)nc1", "values": [{"measurement": "Inhibition", "setting": "Plasmodium falciparum [1]", "result": 100, "unit": "%"}, {"measurement": "Inhibition", "setting": "Plasmodium falciparum [2]", "result": 99, "unit": "%"}, {"measurement": "Inhibition", "setting": "HepG2", "result": 99, "unit": "%"}]}, {"smiles": "CC1(CCN2CCC(c3c[nH]c4cnccc34)CC2)CCCc2c(Br)cccc2C1=O.Cl", "note": "(stereo not drawn)", "values": [{"measurement": "Inhibition", "setting": "Plasmodium falciparum [1]", "result": 100, "unit": "%"}, {"measurement": "Inhibition", "setting": "Plasmodium falciparum [2]", "result": 66, "unit": "%"}, {"measurement": "Inhibition", "setting": "HepG2", "result": 14, "unit": "%"}]}, {"smiles": "Br.CC(C)(C)c1ccc(OCCCON2C(=N)N=C(N)NC2(C)C)c(C(C)(C)C)c1", "values": [{"measurement": "Inhibition", "setting": "Plasmodium falciparum [1]", "result": 93, "unit": "%"}, {"measurement": "Inhibition", "setting": "Plasmodium falciparum [2]", "result": 97, "unit": "%"}, {"measurement": "Inhibition", "setting": "HepG2", "result": 64, "unit": "%"}]}, {"smiles": "COc1ccc(CCN(C)CCOc2ccc(NC(=O)c3cc(SC)cc4c(=O)c5ccccc5[nH]c34)cc2)cc1OC", "values": [{"measurement": "Inhibition", "setting": "Plasmodium falciparum [1]", "result": 87, "unit": "%"}, {"measurement": "Inhibition", "setting": "Plasmodium falciparum [2]", "result": 44, "unit": "%"}, {"measurement": "Inhibition", "setting": "HepG2", "result": 7, "unit": "%"}]}, {"smiles": "O=C1Nc2ccc3ncccc3c2/C1=C/Nc1ccc(Cn2ccnc2)cc1", "values": [{"measurement": "Inhibition", "setting": "Plasmodium falciparum [1]", "result": 100, "unit": "%"}, {"measurement": "Inhibition", "setting": "Plasmodium falciparum [2]", "result": 85, "unit": "%"}, {"measurement": "Inhibition", "setting": "HepG2", "result": 33, "unit": "%"}]}]}
